Sampled rows, rich in hits. Any-hit rate of the full collection: about 19%.
Cycloheximide cs = counter-screen for Shiga toxin inhibitors: cycloheximide protein synthesis inhibition. max response, %. AID 2314. actives 12% (n = 300,000). cell reporter, cycloheximide protein synthesis inhibition counterscreen; in the data active = max response mostly above about 13%, no sharp cut-off; inactive = mostly below about 14%; also: read at 38.3 µM for the half of the compounds with a filed dose; 0% is about no effect
Pf growth 96h = P. falciparum growth inhibition at 96 hour, primary screen for plastid delayed-death inhibitors; P. falciparum luciferase reporter growth, 96 h; Potency, µM (highest dose often 28.7 µM), for the others: at the highest dose activity change, negative = inhibition, most hits filed as inhibitors; actives 6.9% (n = 320,000); also: potency is read from the fitted curve at half-maximal effect; % is scaled to controls: 0 for no effect and ±100 for the full control effect
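P. falciparum expressing integrated firefly luciferase, in erythrocytes at 2% hematocrit, 0.05% parasitemia, incubated with compounds 96 h at 37 C, 5% CO2. Growth inhibition read as loss of luminescence; two-generation exposure targets delayed-death apicoplast inhibitors.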
Shiga toxin inh = Shiga toxin inhibition; actives 9.2% (n = 290,000); AID 2315; Vero cells, Shiga toxin protein synthesis inhibition reporter; inhibition, % at 38.7 µM; in the data active = inhibition mostly above about 28%, no sharp cut-off; inactive = mostly below about 43%; also: 0% is about no effect
SARS PLpro yeast = SARS-CoV PLP inhibition in yeast; AID 485353; Potency, µM (highest dose often 32.9 µM), for inactives: top-dose activity, positive = growth rescue, usual class: activators; S. cerevisiae expressing SARS-CoV PLpro, growth rescue; actives 0.19% (n = 330,000); calls by dose curve; also: potency is read from the fitted curve at half-maximal effect; 0% is about no effect; nearly all actives have a fitted effect of over 55% in size
Pf growth 48h = inhibits P. falciparum growth in the first generation, 48 h | AID 504832 | actives 5.9% (n = 310,000) | P. falciparum luciferase growth in erythrocytes, 48 h | Potency, µM (highest dose often 28.7 µM), inactives show at the top dose activity change, negative = inhibition, most hits filed as inhibitors; also: potency is read from the fitted curve at half-maximal effect; % is scaled to controls: 0 for no effect and ±100 for the full control effect
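A one-generation exposure of luciferase-tagged malaria parasites in RPMI 1640/Albumax erythrocyte culture, 37 C and 5% CO2. Inhibition is inferred from decreased luminescence after adding detection reagent.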
AMA1-RON2 inh = AMA1-RON2 (P. falciparum) interaction inhibition. AlphaScreen AMA1-biotinylated RON2 peptide binding. Potency, µM (titrated, usually from 58.2 µM), without a hit: top-dose activity change, negative = inhibition, most hits filed as inhibitors. actives 0.2% (n = 360,000);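 also: potency is read from the fitted curve at half-maximal effect; 0% = vehicle wells and -100% = peptide control; nearly all actives have a fitted effect of over 45% in size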
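AMA1 (3D7) with his tag at 25 nM final met compounds first, then biotinylated RON2 peptide at 25 nM; detection used donor plus acceptor beads, 10 µg/mL apiece, read by AlphaScreen after 30 min at room temperature.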
Numbers without * were called inactive; i = inactive; ? = inconclusive; . = no result shown; + = active, no number; [ ] = dose if it differs, or a comment. Unless noted, calls follow the shape of the dose curve; as a rule, active = well fitted curve in the direction sought with a large enough effect; inconclusive = small, poorly fitted or top-dose-only effect, or another doubt; inactive = no such curve, though single readings can be large; an effect the other way counts as inactive or inconclusive.

SMILES	Cycloheximide cs	Pf growth 96h	Shiga toxin inh	SARS PLpro yeast	Pf growth 48h	AMA1-RON2 inh
Cc1cc(C)c(C(N)=O)c(Nc2ccc3c(c2)OCCO3)n1	10	.	13	11%	-4%	-4%
CCC1OC(=O)CC(O)C(C)[C@@H](O[C@@H]2OC(C)[C@H](O[C@@H]3C[C@@](C)(O)C(O)C(C)O3)C(N(C)C)C2O)[C@H](CC=O)CC(C)C(=O)/C=C/C(C)=C/[C@@H]1COC1OC(C)C(O)C(OC)[C@@H]1OC (some centres undefined)	.	0.76µM*	.	.	?	.
CC1=NN(c2ccccc2)C(=O)C1=Cc1ccccc1	.	.	.	.	.	-5%
COCCN(Cc1ccccc1)C(=O)c1c(C)nn(-c2ccccc2)c1C	-1	?	12	1%	-27%	2%
O=C(COC(=O)CC1CC2CCC1C2)Nc1cccc(S(=O)(=O)NC2=NCCCCC2)c1 (centres undefined)	7	-17%	27	-3%	3%	5%
O=C(c1ccc(F)cc1)N1CCC(C(=O)N2CCN(c3ncccn3)CC2)CC1	.	.	.	16%	.	8%
O=C(COc1ccccc1)Nc1cccc(-c2nc3cc4ccccc4cc3[nH]2)c1	70*	14%	79*	-30%	117%	4%
CCOc1ccc(/C=N/N2CCN(Cc3ccccc3)CC2)cc1	-3	0.74µM*	-3	-7%	24%	?
CCC(Sc1nc2ccccc2c(=O)[nH]1)C(=O)Nc1ccc(C(C)=O)cc1 (centres undefined)	32*	8%	59*	1%	68%	-9%
CC(OC(=O)CC(NC(=O)c1ccccc1Cl)c1ccccc1)C(=O)Nc1cccc(Cl)c1Cl (centres undefined)	-1	0%	-13	10%	27%	-11%
Cc1ccc(-c2cnc3n2CCCCC3)cc1	2	?	14	0%	-8%	-6%
CCOC(=O)CNC(=S)N1CCn2c(nc3ccccc32)C1	4	?	44	6%	-4%	9%
Oc1ccc(CN2CCc3ccccc3C2)c2cccnc12	13	3.7µM*	-7	.	?	-93%
Cc1ccc(F)cc1-c1ccc(C(=O)N=C(N)N)o1	32*	.	60*	.	.	.
Cc1cc(C(F)(F)F)nc(NCc2cccnc2)n1	-2	?	10	1%	?	15%
CCOC(=O)C1C(C(=O)OC)=C(C(=O)OC)c2ccccc2N1S(=O)(=O)C(F)(F)F (centres undefined)	6	.	18	0%	.	-1%
CC(C)(C)c1ccc(C(=O)Nc2ccc(O)c3c(=O)cc(-c4ccccc4Cl)oc23)cc1	4	?	33	1%	?	0%
Cc1nc(SCC(=O)c2cc3ccccc3oc2=O)c(C#N)c(-c2ccccc2)c1C(=O)Nc1ccccc1	-4	-83%	-5	22%	11%	25%
COc1cc(/C=N/NC(=O)c2nnn(-c3nonc3N)c2C(C)C)ccc1O	-12	-12%	-2	15%	13%	21%
Cc1cc(C)cc(NCc2cc(=O)oc3cc(C)c(O)cc23)c1	-3	?	6	-5%	?	-6%
COc1ccc(-c2nc(NC(=O)Cn3ccc(C(F)(F)F)n3)sc2C)cc1	-3	13µM*	-6	1%	.	-5%
CC(C)CNc1nc(N)c([N+](=O)[O-])c(NCC2CCCO2)n1 (centres undefined)	-4	12µM*	-3	-4%	?	7%
COc1ccc(CCN(Cc2cccs2)S(=O)(=O)c2ccc(C(=O)O)cc2)cc1OC	-2	17%	-6	1%	-8%	2%
IC(I)I	.	-10%	.	.	-8%	.
O=C(Nc1ccccc1C(=O)O)c1ccc(Br)o1	21*	31%	39*	-6%	2%	7%
SMILES	Cycloheximide cs	Pf growth 96h	Shiga toxin inh	SARS PLpro yeast	Pf growth 48h	AMA1-RON2 inh
COc1cccc(OC)c1-c1nn2c(-c3ccco3)nnc2s1	56*	92%	200*	-9%	-5%	3%
Cc1ccc(/C=C/C(=O)NCc2ccccn2)o1	-2	51%	11	2%	10%	18%
O=C(NC(=S)Nc1ccc2c(c1)OCCO2)c1cccc(Br)c1	74*	25%	74*	-11%	258%	37%
COc1cc(NC(=O)c2cccs2)c(C(=O)OCC(=O)c2cc(C)n(-c3ccccc3)c2C)cc1OC	43*	?	66*	5%	?	-8%[11.6 µM]
COc1ccc2cc3cc(C(=O)NCCN4CCc5ccccc5C4)oc3nc2c1	21	?	36*	-14%	3.3µM*	-1%
Cc1ccnc(NC(=O)Nc2cccc(F)c2)n1	28*	i	79*	-2%	476%	23%
COc1ccc(CNC(=O)CS(=O)Cc2nc(-c3ccc(C)cc3)oc2C)cc1 (centres undefined)	-1	7.4µM*	-11	4%	.	0%
CCCCCc1cc(=O)oc2c(C(CCN3CCCCC3)c3cc(OC)c(OC)c(OC)c3)c(OC)cc(OC)c12 (centres undefined)	6	2.3µM*	-9	0%	5.2µM*	-25%
COc1ccc([C@H]2/C=C\CN(S(C)(=O)=O)[C@@H](C)C(=O)N2Cc2ccc(F)cc2)cc1	.	.	.	.	.	-4%
CC(C)C[C@H]1CNC(=S)N1C[C@H]1CCCN1C[C@H](Cc1ccc(O)cc1)N1C[C@H](Cc2ccccc2)N(CC2CCCCCC2)C1=S	.	.	.	.	.	9%
Cc1csc(NC(=O)CSc2nsc(SCC(=O)Nc3nc(C)cs3)c2C#N)n1	41*	-23%	117*	-1%	245%	-8%
Cc1ccc(OCC(=O)Nc2cccnc2Cl)cc1C	18*	20%	58*	-1%	36%	2%
CN(CC1CCOCC1)C(=O)CC1C(=O)NCCN1Cc1ccc(F)c(F)c1 (centres undefined)	-3	?	-5	1%	?	-2%
CCN(CC(=O)NC1CCS(=O)(=O)C1)C(C)C(=O)Nc1ccc(F)cc1 (centres undefined)	.	12%	.	-1%	-4%	23%
O=C(O)CN1C(=O)/C(=C\c2ccccc2OCc2ccccc2)SC1=S	.	.	.	.	.	-11%
Cc1cccc(Nc2nnc(SCC(=O)Nc3cccc(S(=O)(=O)N4CCCCC4)c3)s2)c1	29*	-16%	78*	3%	29%	-11%[11.6 µM]
O=C(/C=C/c1ccncc1)c1ccc2c(c1)OCCO2	20*	?	27	-6%	-1%	-2%
COc1ccc(Br)cc1C1Nc2cccc3cccc(c23)N1	30*	?	.	-8%	0%	-14%
O=C(NNS(=O)(=O)c1ccccc1)c1ccc([N+](=O)[O-])cc1	0	15µM*	-15	.	18%	24%
CN(C)c1ccc2c(c1[N+](=O)[O-])Cc1ccccc1-2	.	.	.	.	.	10µM*
CCCn1c(N)nc2ccccc21	-6	?	-24	3%	.	10%
COc1ccccc1/C=C/C=C1\Oc2c(ccc(O)c2CN2CCN(CCO)CC2)C1=O	32*	?	+	-17%	-74%	?
O=C(CCC1CCCC1)Nc1ccc(Br)cn1	18*	10%	89*	-1%	139%	-1%
CCN(CC)C(=O)Cn1cc(S(=O)(=O)CC(=O)NCc2ccc(F)cc2)c2ccccc21	-3	-29%	3	-4%	?	-1%
